From PubChem BioAssay AID1345082 (National Center for Advancing Translational Sciences (NCATS), 2018) come the findings set out here.

Among all 94,000 compounds or so, about 4,000 (4.3%) were called active. A call without a number means that no potency is given here. Inconclusive results (about 29%) are left out. Calls come from the whole dose curve; as a rule, active = well fitted inhibition curve with a large enough effect; inconclusive = small, poorly fitted or top-dose-only effect; inactive = no such curve, though single readings can be large or run the other way. The sample as a whole holds a higher share of actives than the screen did.
Potency is the fitted concentration of half-maximal effect.

This test in a line: Cytotoxic Profiling in NIH 3T3 Cell Line of Diverse Libraries Using Quantitative High-Throughput Screening. Note: nearly all actives have a fitted effect of over 55% in size. To be noted: NIH 3T3 viability, CellTiter-Glo ATP luminescence, 48-72 h; series mostly up to 96.7 µM. The essentials:
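Cytotoxicity was measured by CellTiter-Glo ATP luminescence after 48 or 72 h compound exposure at 37 °C. Mouse NIH 3T3 fibroblasts were seeded at 400 cells/well and dosed by 23 nL pin transfer.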
In general terms: Cellular ATP, detected with luciferase, serves as a proxy for viable cell number.
Regarding `N#Cc1ccc(CN2CCc3nc(C(=O)N4CCOCC4)oc3CC2)cc1`, the Potency result is “inactive”. Turning to `CC(=O)N1CCN(C(=O)c2ccccc2N2CCOCC2)CC(O)C1` (stereo not given), the Potency entry was “inactive”. In the case of `Cc1cccc(-c2nc3ccc(C(=O)N4CCCCC4)cc3o2)n1`, the Potency is 10 µM (active). As to `Cc1c(C(=O)N2C[C@@H](CN(C)C)C[C@H](CO)C2)n(C)c2c(C)cccc12`, the Potency entry was “inactive”. Take `CN(C)C[C@@H]1CN(c2ncccn2)C[C@H]1NC(=O)Cc1ccccc1Cl`: the Potency result was “inactive”.

Take `CCOC(=O)N1CCC(=O)N(Cc2ccccc2)Cc2cc(OC)ccc21`: the Potency entry is “inactive”. As for `Cc1ccccc1S(=O)(=O)N1CCC2(CC1)CC(OCC1CC1)CCO2` (stereo not given), the Potency result was “inactive”. For the molecule `O=C1c2c(nc(COc3ccccc3)n2Cc2ccccc2)NCCN1Cc1cccc(Cl)c1`, the Potency is 28.2 µM (active). To `CCCOCCCNC(=O)c1c(C)noc1-c1cc(OC)c(OC)c(OC)c1` belongs “inactive”; to `Cc1ccc(C)c(NC(=O)C2CC(=O)N(c3n[nH]c4cc(Br)ccc34)C2)c1` (stereo not given), “inactive”; to `CC/C=C/CC(=O)N1CCC2(CCN(Cc3cccnc3)CC2)C(CO)C1` (stereo not given), “inactive”. `C[S+](=O)([O-])N1Cc2ccccc2OC2(CCN(C(=O)Cc3cccc(O)c3)CC2)C1`: the Potency entry is “inactive”. Turning to `O=C(C[C@@H]1CCNC[C@@H]1Cc1cc(-c2ccc(F)cc2)on1)NCCN1CCOCC1`, the Potency result is “inactive”. Consider `CCNC(=O)N[C@H]1CC[C@]2(C)CC[C@@H]([C@H](C)C(=O)NCc3ccco3)[C@H](O)[C@H]2[C@@H]1C`, for which the Potency entry is “inactive”. As for `CCOC(=O)C1CCCN(C(=O)c2ccc3oc(-c4ccccn4)nc3c2)C1` (stereo not given), the Potency entry is “inactive”.

Take `O=C([C@@H]1C[C@H](F)CN1C(=O)Cc1ccccc1Cl)N1CCCCC1`: the Potency result was “inactive”.

`Cc1cccc(C)c1NC(=O)CN1C(=O)NC(c2ccc(Cl)cc2)C2=C1COC2=O` (stereo not given): the Potency entry is “inactive”. For `O=C(Cn1nc2c(cc1=O)CCCC2)NCc1cccc(F)c1`, the Potency result is “inactive”. `COc1ccc(-c2cc(N3CCCN(C(=O)c4ccc(C)cc4)CC3)n[nH]2)cc1`: the Potency entry was “inactive”.

`CC(C)c1noc(-c2ccn3c(CNC(=O)c4ccc5ccccc5n4)nnc3c2)n1`: the Potency entry is “inactive”. `COc1ccc(CC(=O)NC2CCCc3c2[nH]c2ccccc32)cc1` (stereo not given): the Potency is 31.6 µM (active). The same measure for `CN(Cc1ccccc1)Cc1cc(CC2(NCc3ccc(CO)o3)COC2)no1`: “inactive”; for `Cc1cccc(CC(=O)N2C[C@@H](CO)[C@H](c3ccccn3)C2)c1`: “inactive”; for `COc1ccc(CC(=O)N2CCC[C@H]2c2nc(-c3ccccc3)no2)cc1`: “inactive”. With `Cc1ccc2[nH]c(=O)c(CCC(=O)NCc3ccncc3)cc2c1`, the Potency entry was “inactive”. As to `COc1ccc(OCC2CCN(CC3(O)CCCNC3)CC2)cc1` (stereo not given), the Potency was 44.7 µM (active). On to `CC1=C[C@@H](CNC(C)C)[C@H](C(C)C)C[C@H]1Cc1nnc(-c2ccc(C)cc2)o1`, for which the Potency is 50.1 µM (active).

Consider `COCCN1CCC(N2CCN(S(=O)(=O)c3ccccc3)CC2)C1=O` (stereo not given), for which the Potency entry is “inactive”.

On to `CCn1ncc(N2CCCC(CC(=O)NCc3cccnc3)C2)cc1=O` (stereo not given), for which the Potency result was “inactive”. For `O=C(c1ccc(Cl)cc1)N1CCCN(CCn2nc3n(c2=O)CCCC3)CC1`, the Potency entry is “inactive”. Consider `CN1CCNc2nc(CNc3cccc(F)c3)n(Cc3ccccc3)c2C1=O`, for which the Potency result is “inactive”. Regarding `COc1ccc(-c2ccc3ncc(Nc4cc(F)cc(N5CCOCC5)c4)n3n2)cn1`, the Potency entry was “inactive”. `CSc1ccc(-c2cccc(CN3CCC(N[S+](=O)([O-])c4cccs4)CC3)c2)cc1`: the Potency was 12.6 µM (active).

Consider `Oc1ccccc1CN1CCOC[C@H]1c1ncc(-c2ccc(C(F)(F)F)cc2)[nH]1`, for which the Potency was 50.1 µM (active). The same measure for `Cc1ccc(C(=O)N2C[C@@H](CO)[C@H](c3ccncc3)C2)c(C)c1`: “inactive”.

For `Cc1ccc(CCN2C[C@]34C=C[C@H](O3)C(C(=O)N(C)Cc3nccn3C)C4C2=O)cc1` (stereo not given in full), the Potency entry was “inactive”. Consider `CCCn1ncc(C(=O)NCC2(O)CCCNC2)c1C` (stereo not given), for which the Potency result is “inactive”.

On to `COc1cccc(-c2ccc(CN3CCCC(NC(=O)NC4CCCC4)C3)cc2)c1` (stereo not given), for which the Potency result was “inactive”. `O=C(Nc1ccsc1)N[C@H]1C[C@H]2C(=O)NC[C@@H](CCC(=O)N3CCC(O)CC3)N2C1`: the Potency result was “inactive”. For `CC(C)NC(=O)NC1CCCN(c2ccc3nnc(C4CC4)n3n2)C1` (stereo not given), the Potency entry was “inactive”.

As for `O=C(NC1CCCCC1)C1CCCN(c2nccc(Nc3ccccc3F)n2)C1` (stereo not given), the Potency was 14.1 µM (active).

With `NCc1ccc(-c2cncnc2)cc1`, the Potency result was “inactive”. Regarding `CN(C)S(=O)(=O)N1CCCOCCNC(=O)[C@@H]2CCC[C@@H]21`, the Potency entry was “inactive”. With `COc1cc(NC(=O)c2cc3c(N4CCSCC4)nc(C)cn3n2)cc(OC)c1`, the Potency entry was “inactive”. Turning to `CNC(=O)CCN(C)c1nccc(-c2ccc(C)nc2C)n1`, the Potency entry is “inactive”. With `COc1cc2c(cc1OC)C(CNC(=O)c1ccc(Cl)cc1)N(C(=O)Nc1ccccc1)CC2` (stereo not given), the Potency entry is “inactive”. In the case of `COc1ccccc1CNC(=O)c1nn(CC2CC2)c2c1CNCC2`, the Potency entry was “inactive”.

For `COc1nccnc1NC1CCN(C(=O)NCc2ccccc2)CC1`, the Potency result was “inactive”.

As to `COc1ccc(Cn2c(=O)c(C(=O)N3CCN(C(=O)Nc4ccccc4)CC3)nc3cccnc32)cc1`, the Potency entry was “inactive”. To `Cc1nc(C(C)C)ncc1C(=O)N1CCN(C)C2(CCNC(=O)CC2)C1` (stereo not given) belongs “inactive”; to `CCCCOC(=O)N1CC(=O)N(Cc2ccco2)CC(O)C1` (stereo not given), “inactive”; to `CC(=O)N1CCC(C(=O)NCC2CCN(c3cc(-c4ccc(C)cc4)[nH]n3)CC2)CC1`, “inactive”. With `CCOc1ccc(C(=O)N2C[C@@H](CO)[C@H](c3ccncc3)C2)cc1`, the Potency result was “inactive”.

On to `COc1cccc(-c2cccc(C(=O)N3CCCC3C(=O)NCC3CC3)c2)c1` (stereo not given), for which the Potency result was “inactive”. In the case of `COCCOc1cc(=O)n2c(c1C(=O)NCc1ccccc1)CCOCC2`, the Potency result is “inactive”. As for `CCCN1CC(Oc2ccc(-c3noc(C4CC4)n3)cc2)C1`, the Potency entry was “inactive”.

With `O=C(CN1C(=O)NC2(CCCCC2)C1=O)Nc1cccc(Br)c1`, the Potency entry is “inactive”. For `CNC(=O)N1CCC(C2CCN(C(=O)CSC)C2)CC1` (stereo not given), the Potency result was “inactive”. On to `O=C(c1nc2sccn2c1CN1CCCC(CO)C1)N1CCCCC1` (stereo not given), for which the Potency entry is “inactive”. In the case of `CCOc1ccccc1NC(=O)Cn1c(N2CCOCC2)nc(CC)cc1=O`, the Potency entry is “inactive”. To `CNC(=O)N1CCc2nc(N3CCOCC3)[nH]c(=O)c2CC1` belongs “inactive”. Take `COCCNC(=O)c1ccc2nnc(-c3cccc(C(F)(F)F)c3)n2c1`: the Potency entry is “inactive”. For `CCCN1C(=O)Cc2ccccc2C1C(=O)NCc1cccc(OC)c1OC` (stereo not given), the Potency result was “inactive”. `Cc1noc(C)c1[S+](=O)([O-])N1CCC2(CC(C(C)C)=NO2)C1` (stereo not given): the Potency entry is “inactive”. For the molecule `O=C(NCc1cccnc1)c1nc(-c2ccc(Cl)nc2)c2cnccn12`, the Potency result is “inactive”. To `CCc1cccc(NC(=O)CN2C(=O)NC(c3ccc(Cl)cc3)C3=C2COC3=O)c1` (stereo not given) belongs 25.1 µM (active).

Regarding `CC(=O)N1Cc2ccccc2CC2(CCN(Cc3cccnc3)CC2)C1`, the Potency result is “inactive”.

As to `CCc1c(C)nn(CCNc2ncnc3c2c(C)nn3C)c1C`, the Potency entry was “inactive”. As to `Cc1ccc(-c2cc(N3CCC(CNC(=O)c4ccc(N(C)C)cc4)CC3)n[nH]2)cc1`, the Potency result was “inactive”.

`COc1cccc(-c2cc(C(=O)Nc3cccc(Cl)c3)c3cnn(C)c3n2)c1`: the Potency result was “inactive”. On to `C=CCOC(=O)Nc1nc2c(s1)C[C@@H]1[C@](C)(CO)[C@H](O)CC[C@@]1(C)[C@@H]2CC(=O)N(CC)CC`, for which the Potency result was “inactive”. Take `Cc1noc(C)c1[S+](=O)([O-])N1CCn2c(nnc2-c2ccccc2)C1`: the Potency result is “inactive”. In the case of `Cc1cccc(-c2cc(C3CCN(S(=O)(=O)c4ccc(C#N)cc4)CC3)[nH]n2)c1`, the Potency is 14.1 µM (active). As for `CCNC(=O)c1ccccc1-c1ccc(O)cc1`, the Potency entry is “inactive”. With `Cc1cc(C)n(CCCN(C)C(=O)C2C3C(=O)N(CCC(C)C)C[C@@]34C=C[C@@H]2O4)n1` (stereo not given in full), the Potency result is “inactive”.

Consider `CC1=C[C@@H](CN(CC2CC2)CC2CC2)[C@H](C(C)C)C[C@H]1Cc1nc2c(C)cccc2[nH]1`, for which the Potency was 79.4 µM (active). In the case of `COc1ccc2c(c1)nc1n2[C@@H](CNC(=O)c2ccncc2)COC1`, the Potency result was “inactive”. The same measure for `CN1[C@@H](CCC(=O)N2CCOCC2)CNC(=O)[C@@H]2[C@H]1CCN2Cc1ccc(S(C)(=O)=O)cc1`: “inactive”; for `O=C(C[C@@H]1O[C@H](CNC(=O)C2CC2)[C@@H](O)[C@H]1O)NCCN1CCOCC1`: “inactive”; for `O=C(NC[C@H]1COCc2nc3cc(C(F)(F)F)ccc3n21)c1cnccn1`: “inactive”. `COc1cccc(CN2C(=O)OC3(CCN(C(=O)c4scnc4C)CC3)C2(C)c2cccnc2)c1` (stereo not given): the Potency is 31.6 µM (active).

As for `CN(C)c1cccc(-c2ncc3c(n2)OCCN(Cc2ccc(F)cc2F)C3=O)c1`, the Potency entry was “inactive”. For the molecule `COc1ccc(Cn2c(C3CCN(C(=O)Cc4ccsc4)CC3)n[nH]c2=O)cc1`, the Potency result is “inactive”.

Turning to `COc1ccc2[nH]c(C(=O)N3C[C@@H](Oc4ccccc4)C[C@H]3C(=O)N3CCCC3)cc2c1`, the Potency result is “inactive”. The same measure for `O=C(NCCCc1ccccc1)C1CCc2nnc(-c3cccc(C(F)(F)F)c3)n21` (stereo not given): “inactive”; for `COc1ccc(CNC(=O)[C@@H]2Cc3cn(Cc4ccncc4)c4cccc(c34)[C@H](CC(C)C)N2)cc1`: 79.4 µM (active); for `Cc1nc(N2CCC(NCCNc3ccncc3C)CC2)c2ccsc2n1`: 44.7 µM (active). For `CC(C)C(=O)N1CCC(OC2CCN(Cc3ccccc3)CC2)CC1`, the Potency entry is “inactive”. As to `Cn1cc(CN2CCOC[C@H]2c2ncc(-c3cccc(F)c3)[nH]2)c2ccccc21`, the Potency was 39.8 µM (active).

On to `O=C(NC1CCN(c2nc3ncccc3o2)CC1)c1ccc(F)cc1`, for which the Potency entry is “inactive”.
